“And” between values parts separate entries of the source, which are not always exact repeats. Identical values can stand only once. Records with an inconclusive call do not appear. More than one record can exist for a structure, and the calls need not agree. The source made the active and inactive calls.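 Rule for the calls, unless noted: active = normalized viability below 100% at a tested concentration; inactive = the rest.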
Columns and labels:
[1] = viability loss in pontine glioma line – cell-based, SU-DIPG-IV, MIPE4.0, CellTiter-Glo, qHTS, dose response (AID 1347063; cut-off not given, nearly all actives have AC50 up to about 30 µM;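 note: compound exposure lasted 48 hours before the viability readout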); conditions: CellTiter-Glo ATP luminescence
[2] = viability loss in pontine glioma line – cell-based, SU-DIPG-XXV, MIPE5.0, CellTiter-Glo, qHTS, dose response (AID 1347065; cut-off not given, nearly all actives have AC50 up to about 26 µM;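 note: cells exposed to compound for 48 hours before ATP readout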); conditions: CellTiter-Glo ATP luminescence
[3] = growth inhibition of DIPG cells – cell-based, MIPE4.0 library, CellTiter-Glo luminescence, qHTS (AID 1347066; cut-off not given, nearly all actives have AC50 up to about 30 µM;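 note: cells exposed to compound for 48 hours before readout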); conditions: SU-DIPG-VI viability, CellTiter-Glo ATP luminescence
[4] = JHH-DIPG-1 glioma cell viability, MIPE5.0 library, CellTiter-Glo luminescence, qHTS (AID 1347067; cut-off not given, nearly all actives have AC50 up to about 26 µM;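 note: cells exposed to compound for 48 hours before readout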); conditions: JHH-DIPG-1 glioma viability, CellTiter-Glo ATP luminescence
[5] = growth inhibition of DIPG cells – cell-based, MIPE5.0 library, qHTS (AID 1347068; cut-off not given, nearly all actives have IC50 up to about 30 µM;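 for IC50: cells exposed to compound for 48 hours before viability readout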); conditions: SU-DIPG-XXV viability
[6] = compounds altering HSF1 focus formation in cells – imaging, Selleck Cancer Library (AID 1347162; in the data active = plate-normalised HSF1 focus index below about 0.46); conditions: human cells, HSF1 nuclear foci imaging, at 10 µM; SSMD: measured here: HSF1 foci SSMD mean; cell count: measured here: cell number; plate-normalised HSF1 focus index: stronger effect = lower value
[7] = drug combination growth inhibition, ovarian cancer – cell-based, oncology-focused library, rucaparib conditional, profiling panel (AID 1508598); conditions: patient-derived ovarian cancer cells, CellTiter-Glo viability, 144 h, stronger effect = lower value
[8] = viability loss in pontine glioma line – cell-based, SU-DIPG-XIII, MIPE5.0, CellTiter-Glo, qHTS, dose response (AID 1347064; cut-off not given, nearly all actives have AC50 up to about 23 µM;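 for AC50: cells exposed to compound for 48 hours before the viability read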); conditions: CellTiter-Glo ATP luminescence
[9] = viability loss with induced miR-34 in A549 – imaging, A549 dox-inducible miR-34, nuclei and caspase counts, primary screen (AID 1347080;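 active = compounds whose cell count with miR-34 switched on is under 0.7 times the count with it off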); conditions: A549 miR-34 inducible, Hoechst nuclei count, 48 h
[10] = MELAS cybrid and Rieske KO viability enhancers – cell-based, MELAS cybrids, Rieske KO mouse fibroblasts, CellTiter-Glo, primary screen (AID 1508586;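 active = mean z-score across replicates of 1.96 or higher in either the MELAS or the Rieske mutant cell line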;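 note: z relative to plate mean and SD of compound and empty wells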); conditions: low glucose
[11] = liver-stage malaria parasite load reduction – cell-based, known kinase inhibitor set, luminescence, hepatoma host viability (AID 624392; call rule not given here;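 note: infected cells incubated roughly two days before readout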); conditions: Plasmodium liver stage in hepatoma cells, luciferase luminescence, concentration not given here; liver cell % of control: measured here: host liver cell viability; parasite % of control: stronger effect = lower value
[12] = at 0.000305 µM, OCI-C5x cells, with rucaparib 10 µM, 100% = cells with rucaparib alone
[13] = at 0.000305 µM, OCI-C5x cells, without rucaparib
[14] = at 0.000305 µM, OCI-P5x cells, with rucaparib 20 µM, 100% = cells with rucaparib alone
[15] = at 0.000305 µM, OCI-P5x cells, without rucaparib
[16] = at 0.00122 µM, OCI-C5x cells, with rucaparib 10 µM, 100% = cells with rucaparib alone
[17] = at 0.00122 µM, OCI-C5x cells, without rucaparib
[18] = at 0.00122 µM, OCI-P5x cells, with rucaparib 20 µM, 100% = cells with rucaparib alone
[19] = at 0.00122 µM, OCI-P5x cells, without rucaparib
[20] = at 0.00488 µM, OCI-C5x cells, with rucaparib 10 µM, 100% = cells with rucaparib alone
[21] = at 0.00488 µM, OCI-C5x cells, without rucaparib
[22] = at 0.00488 µM, OCI-P5x cells, with rucaparib 20 µM, 100% = cells with rucaparib alone
[23] = at 0.00488 µM, OCI-P5x cells, without rucaparib
[24] = at 0.0195 µM, OCI-C5x cells, with rucaparib 10 µM, 100% = cells with rucaparib alone
[25] = at 0.0195 µM, OCI-C5x cells, without rucaparib
[26] = at 0.0195 µM, OCI-P5x cells, with rucaparib 20 µM, 100% = cells with rucaparib alone
[27] = at 0.0195 µM, OCI-P5x cells, without rucaparib
[28] = at 0.0781 µM, OCI-C5x cells, with rucaparib 10 µM, 100% = cells with rucaparib alone
[29] = at 0.0781 µM, OCI-C5x cells, without rucaparib
[30] = at 0.0781 µM, OCI-P5x cells, with rucaparib 20 µM, 100% = cells with rucaparib alone
[31] = at 0.0781 µM, OCI-P5x cells, without rucaparib
[32] = at 0.313 µM, OCI-C5x cells, with rucaparib 10 µM, 100% = cells with rucaparib alone
[33] = at 0.313 µM, OCI-C5x cells, without rucaparib
[34] = at 0.313 µM, OCI-P5x cells, with rucaparib 20 µM, 100% = cells with rucaparib alone
[35] = at 0.313 µM, OCI-P5x cells, without rucaparib
[36] = at 1.25 µM, OCI-C5x cells, with rucaparib 10 µM, 100% = cells with rucaparib alone
[37] = at 1.25 µM, OCI-C5x cells, without rucaparib
[38] = at 1.25 µM, OCI-P5x cells, with rucaparib 20 µM, 100% = cells with rucaparib alone
[39] = at 1.25 µM, OCI-P5x cells, without rucaparib
[40] = at 5 µM, OCI-C5x cells, with rucaparib 10 µM, 100% = cells with rucaparib alone
[41] = at 5 µM, OCI-C5x cells, without rucaparib
[42] = at 5 µM, OCI-P5x cells, with rucaparib 20 µM, 100% = cells with rucaparib alone
[43] = at 5 µM, OCI-P5x cells, without rucaparib
[44] = stronger effect = lower value, cell number ratio, induced over uninduced
[45] = measured here: relative caspase fold change +Dox/-Dox
[46] = measured here: total cells with miR-34 induction, stronger effect = lower value
[47] = measured here: total cells without miR-34 induction
[48] = MELAS cybrid survival, CellTiter-Glo 48 h, stronger effect = higher value
[49] = Rieske KO mouse fibroblast survival, CellTiter-Glo 72 h

For `CN(C)CC[C@H](CSc1ccccc1)Nc1ccc(S(=O)(=O)NC(=O)c2ccc(N3CCN(Cc4ccccc4-c4ccc(Cl)cc4)CC3)cc2)cc1[N+](=O)[O-]`, the AC50 [1] was 7.43 µM (active), the AC50 [2] was 0.934 µM (active) and the AC50 [3] was 2.35 µM (active). For the same compound, the AC50 [4] was 16.6 µM (active), the IC50 [5] was 13.2 µM (active) and the SSMD [6] was -3.9. For the same compound, the cell count [6] was 6950, the plate-normalised HSF1 focus index [6] was 0.864 (inactive) and the viability [7, 12] was 121% (inactive). For the same compound, the viability [7, 13] was 119% (inactive), the viability [7, 14] was 148% (inactive) and the viability [7, 15] was 108% (inactive). For the same compound, the viability [7, 16] was 119% (inactive), the viability [7, 17] was 124% (inactive) and the viability [7, 18] was 135% (inactive). For the same compound, the viability [7, 19] was 102% (inactive), the viability [7, 20] was 109% (inactive) and the viability [7, 21] was 114% (inactive). The viability [7, 22] was 141% (inactive), the viability [7, 23] was 108% (inactive) and the viability [7, 24] was 85.3% (active). The viability [7, 25] was 114% (inactive), the viability [7, 26] was 140% (inactive) and the viability [7, 27] was 101% (inactive). For the same compound, the viability [7, 28] was 79.6% (active), the viability [7, 29] was 103% (inactive) and the viability [7, 30] was 135% (inactive). The viability [7, 31] was 99.6% (active), the viability [7, 32] was 69% (active) and the viability [7, 33] was 46.2% (active). For the same compound, the viability [7, 34] was 121% (inactive), the viability [7, 35] was 96.5% (active) and the viability [7, 36] was 62.2% (active). For the same compound, the viability [7, 37] was 91.3% (active), the viability [7, 38] was 130% (inactive) and the viability [7, 39] was 91.4% (active). The viability [7, 40] was 7.96% (active), the viability [7, 41] was 22.6% (active) and the viability [7, 42] was 9.56% (active). The viability [7, 43] was 75.3% (active).

With `C[C@]1(CO)CN(c2cc(C(=O)Nc3ccc4c(c3)-c3c(c(C(N)=O)nn3-c3ccc(F)cc3)CC4)c(Cl)cn2)C[C@@]1(C)CO` the AC50 [1] was 2.09 µM (active).

In the case of `C[C@@H]1CCNC(=O)c2cc3ccc(C(=O)Nc4nc5ccccc5n4CCCN(C)C)cc3n21`, the outcome [8] is reported as “inactive”.

For `c1ccc(-c2oc3ncnc(NC[C@@H]4CCCO4)c3c2-c2ccccc2)cc1`, the AC50 [1] was 20.9 µM (active), the AC50 [3] was 20.9 µM (active) and the outcome [5] was “inactive”.

For `CC(C)(C)Cn1c(N)nc2ccc(-c3[nH]c(C(C)(C)C)nc3-c3ccc(F)cc3)nc21`, the AC50 [1] was 26.4 µM (active), the AC50 [2] was 26.3 µM (active) and the AC50 [3] was 20.9 µM (active). The AC50 [4] was 20.9 µM (active), the fold change [9, 44] was 0.962 (inactive) and the fold change [9, 45] was 0.864. The cell count [9, 46] was 5480, the cell count [9, 47] was 5700 and the z-score [10, 48] was -0.234 (inactive). The z-score [10, 49] was 0.553, the viability [7, 12] was 114% (inactive) and the viability [7, 13] was 115% (inactive). For the same compound, the viability [7, 14] was 99.8% (active), the viability [7, 15] was 104% (inactive) and the viability [7, 16] was 112% (inactive). For the same compound, the viability [7, 17] was 110% (inactive), the viability [7, 18] was 101% (inactive) and the viability [7, 19] was 107% (inactive). For the same compound, the viability [7, 20] was 110% (inactive), the viability [7, 21] was 121% (inactive) and the viability [7, 22] was 108% (inactive). The viability [7, 23] was 110% (inactive), the viability [7, 24] was 103% (inactive) and the viability [7, 25] was 112% (inactive). For the same compound, the viability [7, 26] was 103% (inactive), the viability [7, 27] was 107% (inactive) and the viability [7, 28] was 96.9% (active). The viability [7, 29] was 117% (inactive), the viability [7, 30] was 101% (inactive) and the viability [7, 31] was 109% (inactive). For the same compound, the viability [7, 32] was 94.5% (active), the viability [7, 33] was 121% (inactive) and the viability [7, 34] was 103% (inactive). For the same compound, the viability [7, 35] was 105% (inactive), the viability [7, 36] was 108% (inactive) and the viability [7, 37] was 140% (inactive). The viability [7, 38] was 99.8% (active), the viability [7, 39] was 104% (inactive) and the viability [7, 40] was 175% (inactive). For the same compound, the viability [7, 41] was 175% (inactive), the viability [7, 42] was 90.5% (active) and the viability [7, 43] was 92.5% (active).

In the case of `Cc1nc(N)sc1-c1ccnc(Nc2ccc(N3CCOCC3)cc2)n1`, the liver cell % of control [11] is reported as 72.4% and 73.5% and 98.2%, the parasite % of control [11] is reported as 0.414% (inactive) and 0.47% (inactive) and 0.326% (active) and the AC50 [1] is reported as 20.9 µM (active). For the same compound, the AC50 [8] was 5.9 µM (active), the AC50 [2] was 2.63 µM (active) and the AC50 [4] was 14.8 µM (active). The fold change [9, 44] was 0.855 (inactive), the fold change [9, 45] was 1.29 and the cell count [9, 46] was 1260. It also gave a cell count [9, 47] of 1470, an SSMD [6] of 3.31 and a cell count [6] of 7110. For the same compound, the plate-normalised HSF1 focus index [6] was 1.12 (inactive), the z-score [10, 48] was 1.86 (inactive) and the z-score [10, 49] was -0.218. The viability [7, 12] was 109% (inactive), the viability [7, 13] was 111% (inactive) and the viability [7, 14] was 125% (inactive). For the same compound, the viability [7, 15] was 120% (inactive), the viability [7, 16] was 110% (inactive) and the viability [7, 17] was 112% (inactive). The viability [7, 18] was 115% (inactive), the viability [7, 19] was 120% (inactive) and the viability [7, 20] was 104% (inactive). For the same compound, the viability [7, 21] was 112% (inactive), the viability [7, 22] was 117% (inactive) and the viability [7, 23] was 124% (inactive). The viability [7, 24] was 104% (inactive), the viability [7, 25] was 95.4% (active) and the viability [7, 26] was 116% (inactive). The viability [7, 27] was 113% (inactive), the viability [7, 28] was 109% (inactive) and the viability [7, 29] was 108% (inactive). The viability [7, 30] was 115% (inactive), the viability [7, 31] was 115% (inactive) and the viability [7, 32] was 109% (inactive). For the same compound, the viability [7, 33] was 110% (inactive), the viability [7, 34] was 116% (inactive) and the viability [7, 35] was 113% (inactive). For the same compound, the viability [7, 36] was 101% (inactive), the viability [7, 37] was 113% (inactive) and the viability [7, 38] was 113% (inactive). The viability [7, 39] was 111% (inactive), the viability [7, 40] was 107% (inactive) and the viability [7, 41] was 108% (inactive). For the same compound, the viability [7, 42] was 97% (active) and the viability [7, 43] was 102% (inactive).

Source: PubChem BioAssay
